Holding throughout (test): PBM binding z-score (relative to random genomic background probes); higher = stronger binding; sequences stand for … in GC…GCGATTGACAGCGTAGAATGAAGG
The subject of assay [1] is FXR:RXRa (NR concentration 270 nM, RXRa partner concentration 90 nM). In outline: (§1)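 Regression normalization was applied to scanned fluorescence from custom Agilent 4×180K protein-binding microarrays. Before scanning, arrays were incubated 1 h with ligand-free nuclear receptor dimers, and binding was detected with antibodies against each partner (one per run). Binding z-scores use the random background probes as reference.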

The subject of assay [2] is LXRa:RXRa (NR concentration 270 nM, RXRa partner concentration 90 nM). Summed up: as §1
Assay [3] relates to LXRa homodimer (NR concentration 270 nM). In outline: as §1
The subject of assay [4] is LXRb:RXRa (NR concentration 270 nM, RXRa partner concentration 90 nM). In outline: as §1
The test system of assay [5] is LXRb homodimer (NR concentration 270 nM). Summed up: as §1
The subject of assay [6] is PPARa:RXRa (NR concentration 270 nM, RXRa partner concentration 90 nM). In outline:
as §1

Assay [7] deals with PPARg:RXRa (NR concentration 180 nM, RXRa partner concentration 90 nM). Summed up:
as §1

Assay [8] deals with PPARg:RXRa 270nM:90nM, anti-RXR (NR concentration 270 nM, RXRa partner concentration 90 nM). Summed up: as §1
Assay [9] relates to PPARg:RXRa 30nM:10nM, anti-RXR (NR concentration 30 nM, RXRa partner concentration 10 nM). In outline: as §1
The subject of assay [10] is PPARg:RXRa 90nM:30nM, anti-RXR (NR concentration 90 nM, RXRa partner concentration 30 nM). Summed up: as §1
The subject of assay [11] is PPARg:RXRa DBDmut IVT, anti-RXR (DBD mutation: RXRa K156A/R161A, NR concentration 270 nM, RXRa partner concentration 90 nM). In outline:
as §1

Assay [12] concerns PPARg:RXRa IVT, anti-PPARg (NR concentration 270 nM, RXRa partner concentration 90 nM). In outline:
as §1

The test system of assay [13] is PPARg DBDmut:RXRa IVT, anti-PPARg (DBD mutation: PPARg1 K132A/R137A, NR concentration 270 nM, RXRa partner concentration 90 nM). In outline: as §1
The test system of assay [14] is PPARg DBDmut IVT, anti-PPARg (DBD mutation: PPARg1 K132A/R137A, NR concentration 270 nM). In outline:
as §1

The subject of assay [15] is PPARg homodimer (NR concentration 180 nM). Summed up: as §1
Assay [16] has as its system PXR:RXRa (NR concentration 270 nM, RXRa partner concentration 90 nM). In outline:
as §1

For assay [17], the system named is PXR homodimer (NR concentration 270 nM). In outline:
as §1

The subject of assay [18] is RARa:RXR (NR concentration 270 nM, RXRa partner concentration 90 nM). In outline:
as §1

Assay [19] deals with RARa homodimer (NR concentration 270 nM). In outline: as §1
The subject of assay [20] is RARb:RXRa (NR concentration 270 nM, RXRa partner concentration 90 nM). In outline:
as §1

In the case of TCTGCTAGGTCAGTTGGTCAGCTACCGAGCTGCC, the PBM binding z-score in assay [1] is 0.866; in assay [2], 0.506; in [3] it was -0.683; in [4], -0.00907; in assay [5], -0.0816; in assay [6], 1.21. The PBM binding z-score in assay [7] came out at 0.156; in assay [8], 1.79; in [9], 1.19; in assay [10], 1.29; in assay [11], 2.75; in [12] it was 3.45. The PBM binding z-score in assay [13] was 0.596; in assay [14], 0.667; in assay [15], -0.139; in assay [16], 0.0735; in assay [17] it was -0.891; in assay [18], 0.438. Besides, the PBM binding z-score was -0.931 in assay [19] and 3.14 in assay [20].

For CCGACTGGGGCATAAGGCTACCATAAGCCAGCCC, the PBM binding z-score is -0.264 in [1]; -0.169 in assay [2]; -0.35 in assay [3]; -0.67 in assay [4]; -1.17 in assay [5]; 0.356 in [6]. The PBM binding z-score in [7] stood at 1.55; in assay [8] it was 2.13; in [9] it was 0.339; in assay [10], 1.84; in [11], 2.4; in assay [12], 2.19. Further, the PBM binding z-score is -1.08 in assay [13]; -1.23 in [14]; 0.226 in [15]; -0.731 in assay [16]; -0.51 in assay [17]; -0.184 in assay [18]. The PBM binding z-score in assay [19] was found to be 0.133; in assay [20] it was 0.337.

GCAGACATGTGAAACGCAGGTAACTCAGGGTGGC: the PBM binding z-score was -0.536 in assay [1]; -0.654 in assay [2]; -0.866 in [3]; -0.864 in [4]; -1.11 in assay [5]; -0.505 in assay [6]. Also, the PBM binding z-score is 0.622 in [7]; -0.625 in assay [8]; -0.725 in assay [9]; -0.59 in assay [10]; -0.934 in assay [11]; -0.641 in assay [12]. In addition, the PBM binding z-score was -0.654 in assay [13]; -1.35 in assay [14]; -1.78 in [15]; -0.925 in assay [16]; -0.866 in assay [17]; -0.472 in assay [18]. Moreover, the PBM binding z-score is -0.769 in assay [19] and -0.383 in [20].

For the sequence CAGAGTAGGTTATGGGGCATTCAGGCAACGGTGA, the PBM binding z-score in [1] is 0.558; in assay [2], 0.666; in assay [3] it was 0.0454; in [4], 0.833; in [5], -0.04; in assay [6] it was 2.78. Further, the PBM binding z-score in assay [7] came to 4.39; in assay [8] it was 5.4; in [9] it was 3.13; in assay [10] it was 5.42; in assay [11], 3.95; in assay [12], 4.66. Moreover, the PBM binding z-score in assay [13] turned out to be 1.11; in assay [14], 0.548; in assay [15], 1.69; in assay [16], 0.233; in assay [17], 0.246; in [18] it was 0.549. For the same sequence, the results for the PBM binding z-score in assay [19] and in assay [20] were 0.726 and 1.23, respectively.

Take TCATATAGGTAAACAGGTCAAAGTCCGTAAGTTA: the PBM binding z-score in assay [1] was 2.74; in assay [2], 3.19; in assay [3], 2.04; in assay [4], 3.12; in [5], 0.433; in assay [6] it was 4.55. Also, the PBM binding z-score in assay [7] is 5.08; in assay [8] it was 5.37; in assay [9], 4.97; in assay [10], 5.43; in assay [11], 5.17; in assay [12], 5.48. Moreover, the PBM binding z-score in assay [13] was found to be 3.64; in [14] it was 1.86; in assay [15] it was 2.44; in [16], 2.77; in assay [17] it was 0.953; in assay [18] it was 3.52. Besides, the figures for the PBM binding z-score in assay [19] and in assay [20] were 1.47 and 2.8, respectively.

Consider TCATATTGGTAAACAGGTGAAAGTCCGTAAGTTA, for which the PBM binding z-score in [1] amounted to 1.17; in assay [2], 0.929; in assay [3], 0.49; in assay [4] it was 1.15; in assay [5], 0.247; in assay [6], 1.66. Besides, the PBM binding z-score in [7] was determined as 0.821; in [8], 2.67; in assay [9], 4.04; in assay [10] it was 3.3; in assay [11] it was 2.2; in assay [12], 1.5. The PBM binding z-score in assay [13] was 0.411; in assay [14], 1.32; in assay [15], 1.25; in [16] it was 1.03; in assay [17], 0.511; in [18] it was 1.35. Further, the PBM binding z-score came out at 1.38 in assay [19] and 0.73 in assay [20].

In the case of TCTTGTTGATCAGCAGGTTAAGAAAGCTGGCCAA, the PBM binding z-score in [1] was 0.582; in assay [2] it was 0.423; in assay [3], -0.308; in assay [4], 0.784; in [5], -0.493; in assay [6] it was 0.727. The PBM binding z-score in assay [7] was -0.682; in assay [8], 1.17; in assay [9], 2.56; in assay [10] it was 1.66; in [11], 1.56; in assay [12] it was 0.0637. The PBM binding z-score in [13] was -0.302; in [14], -0.327; in assay [15] it was -0.0408; in [16], 0.332; in [17], -0.115; in assay [18], 0.447. The PBM binding z-score was -0.41 in assay [19] and 0.288 in [20].

These data come from the supplement of paper PMC6555819.
